# From ChEMBL document CHEMBL3988442, “University of Dundee, Small-Polar-MMV Screening Library” (2021)
# The whole screen tested about 69,000 compounds, of which about 950 (1.4%) showed an effect of 50% or more. Only a selection was taken, and strong results are over-represented in it overall.
# System: Mycobacterium tuberculosis
# Experiment: Cornell M. t heat shock assay; further: in the data most compounds retested in dose-response had high values
# Type: functional, organism-based
# Set-up: dose or concentration left out as unconfirmed
row,SMILES,Percent Effect
1,Cc1cccc(Cc2cc(C)nc(C3CCCNC3)c2)c1 (stereo not drawn),-6.804%
2,COc1cccc(-c2cccc(-c3ccn(CC4COCCO4)n3)c2)n1 (stereo not drawn),-12.43%
3,CC(c1cn2ccsc2n1)N1Cc2ncccc2C1=O (stereo not drawn),-27.43%
4,Cc1ccc(C(C)N(C)Cc2nc3c(cnn3C)c(=O)[nH]2)cc1 (stereo not drawn),36.86%
5,CN(C)C(=O)COCC1CN(Cc2ccco2)Cc2ncn(C)c21.O=C(O)C(F)(F)F.O=C(O)C(F)(F)F (stereo not drawn),31.48%
6,O=C(O)C(F)(F)F.O=C(O)C(F)(F)F.O=C(c1ccnnc1)N1C[C@@H]2OCCN(CCN3CCCC3)[C@@H]2C1,-5.03%
7,CCN(Cc1c(F)cccc1Cl)c1cc(C2CCNCC2)nc(C)n1,69.57%
8,CC(=O)NCCc1cc2nc(-c3ccncc3)ccn2n1,1.137%
9,Clc1ccc(Cc2nc(CNCCn3cccn3)cs2)cc1,102.1%
10,CCOC(=O)Cc1csc(NC(=O)c2cc(=O)c(OC)c[nH]2)n1,26.29%
11,CCC(C)[C@H](N)c1nnc(SCC(=O)Nc2cc(C)ccc2C)o1.Cl (stereo partly drawn),-10.79%
12,CCCc1nc(NCCc2ccccc2)c2c(n1)c(C)nn2CC,91.68%
13,Cc1nc(C2CCCN2Cc2cc(Cl)c3c(c2)OCO3)no1 (stereo not drawn),23.975%
14,O=C(O)C(F)(F)F.O=C(O)C(F)(F)F.c1cncc(-c2nnn3c2COCC(CNCC2CCOCC2)C3)c1 (stereo not drawn),-15.79%
15,Cc1cc(C)nc(N2CCCC(C(=O)Nc3n[nH]c(C(C)C)n3)C2)n1 (stereo not drawn),13.11%
16,Cc1nc(-c2ccc(F)cc2)cc(C2CCNCC2)n1,-9.323%
17,CC(=O)N1C(CN2CCCC2)C[C@@H]2CN(C(=O)c3ccoc3)CC[C@@H]21.O=C(O)C(F)(F)F (stereo partly drawn),-8.828%
18,CCn1ccnc1CNCc1ccc(C)cc1OC(C)(C)C,55.22%
19,Cc1ccc(NC(=O)C(C)N2CCCN(c3nccs3)CC2)c(C)c1 (stereo not drawn),58.85%
20,Clc1ccc(COCC2CCN(Cc3ccccn3)CC2)cc1.O=C(O)C(=O)O,53.14%

row,SMILES,Percent Effect
1,CN(C(=O)C1CCCCC1)[C@@H]1CCC[C@@H](N2CCOCC2)[C@@H]1O,-6.532%
2,Cc1ncsc1C(=O)NCCn1nc(C2CCNC2)c2cccnc21.Cl (stereo not drawn),-3.491%
3,COc1cccc(CN2CCc3nc4ccsc4c(=O)n3CC2)c1.Cl,-5.651%
4,CN(C)S(=O)(=O)N1CC[C@]2(C[C@@H](Oc3cccnc3)CO2)C1.O=C(O)C(F)(F)F,-11.53%
5,Nc1ncc2c(n1)CN(C1CCCC1)C2=O,101.8%
6,CN(C)C(=O)CN1CCCC2(CCN(c3ccsc3)C2=O)C1.O=C(O)C(F)(F)F (stereo not drawn),-10.79%
7,Cc1cnc(NC(=O)c2csc(NC3CCCC3)n2)s1,106.1%
8,NC(=O)c1ccc(CN2C(=O)C3(CCNCC3)Nc3ccccc32)cc1,0.2477%
9,Cc1ccc2nc(CN(C)Cc3[nH]nc4c3CCC4)[nH]c2c1C,98.38%
10,CC(C)Cc1cc(C(=O)NCC(O)CN2CCCCCC2)on1 (stereo not drawn),-12.74%
11,COCCNC(=O)[C@H]1CN(Cc2sccc2C)C[C@H]2OCC[C@@H]12.O=C(O)C(F)(F)F,-45.09%
12,Cc1cccc(CN2CCCC3(CCC(=O)N3CCN(C)C)CC2)n1.O=C(O)C(F)(F)F.O=C(O)C(F)(F)F (stereo not drawn),-9.93%
13,Cc1noc(C)c1CN1CCC2(CC1)NC(=O)CC2c1ccccc1.O=C(O)C(F)(F)F (stereo not drawn),5.51%
14,Cc1cc(O)c(OCC(=O)/N=c2\[nH]c(C)c(C)s2)cn1,14.69%
15,COc1c(CNC(c2nccn2C)C(C)C)c(C)nn1C (stereo not drawn),2.612%
16,Cc1cccc(-c2ncc(CNC(C)Cc3ncccc3C)cn2)c1 (stereo not drawn),1.404%
17,CCN1CCC(=O)N(C)Cc2cc(F)ccc21,13.57%
18,CC(O)CNc1nc(-c2cccnc2)nc2c1CCC2 (stereo not drawn),6.387%
19,O=C1CCNc2ncc(-c3cccc(Cl)c3)cc2CN1C1CC1,61.09%
20,Cc1cnn(CCNCc2csc(-c3ncccn3)n2)c1,-10.75%

row,SMILES,Percent Effect
1,Cn1nccc1NC(=O)CN1CCc2sccc2C1,-34.76%
2,Cc1nc(NC(C)C)nc2c1CN(Cc1nccn1C)CC2,12.34%
3,CSc1ncccc1C(=O)N1C[C@H]2CC[C@@H]1CN(C(=O)N(C)C)C2,-1.597%
4,COc1cc(C(=O)NS(=O)(=O)c2cccc(C#N)c2)cc(Cl)c1OC,-1.963%
5,Clc1ccc2cccnc2c1CN1CCCCC1Cn1cncn1 (stereo not drawn),36.55%
6,CO[C@H]1[C@@H]2CC[C@H]1CN(c1nc(C)nc3ccsc13)C2,7.911%
7,Br.Cc1cc(C)c(N(CC(O)CNCc2ccccc2)S(C)(=O)=O)c(C)c1 (stereo not drawn),3.921%
8,NCC(=O)N1CCC(c2cncc(Oc3cccnc3)n2)CC1,-6.248%
9,O=C(CN1CCCCC1Cn1cncn1)Nc1ccncc1 (stereo not drawn),-9.468%
10,COCCNS(=O)(=O)c1cccc2c1CN(C(=O)c1ccccc1)CC2,-0.08173%
11,FC1(F)CCN(Cc2ccncc2)CC12CCN(Cc1ccccn1)C2.O=C(O)C(F)(F)F.O=C(O)C(F)(F)F.O=C(O)C(F)(F)F (stereo not drawn),-15.56%
12,Cc1cnc(NS(=O)(=O)c2ccccc2)s1,4.612%
13,CC(C)CS(=O)(=O)N1C[C@H]2C[C@H](C(=O)N(C)C)[C@@H](C1)O2,1.328%
14,Fc1cccc(Cl)c1CNCCOc1ccccn1,-12.87%
15,O=C(Nc1cccc(N2CCCC2)c1)C1CCCN1c1nccs1 (stereo not drawn),5.051%
16,Cc1cc(Nc2nc(C)cs2)nc(C2CCCCN2CCO)n1 (stereo not drawn),103.2%
17,CN(C)c1ncc(-c2cc(C(=O)NCCO)n(CC3CC3)c2)cn1.O=C(O)C(F)(F)F,-4.821%
18,O=c1cc(CN2CC[C@H]3CC[C@@H](C2)N3)c2cccc3c2n1CCC3,-15.55%
